KCNH2 3.1 block: qHTS for Inhibitors of KCHN2 3.1: Mutant qHTS | activity change, % (tested at about 1.8 µM) | actives 0.95% (n = 340,000) | U2OS KCNH2 3.1, thallium flux FluxOr; active compounds read low | AID 720553, 2013 | Potassium voltage-gated channel subfamily H member 2, brain isoform KCNH2 3.1 (human);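 active = maximum activity change below -70%; inconclusive = maximum activity change from -70% to -50%; inactive = maximum activity change above -50%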;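 also: thallium influx rate constant from kinetic fluorescence after stimulation buffer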
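We transduce U2OS cells with the mutant 3.1 virus, culture them overnight, load FluxOr with Red40 quencher for 45 min, then add stimulation buffer and read kinetically for 2 min to derive a normalized rate constant.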
PLK1 PBD block: qHTS for Inhibitors of PLK1-PDB (polo-like kinase 1 - polo-box domain): Primary Screen; Potency, µM, hits mostly inhibitors; Plk1 PBD binding of FITC phosphopeptide, fluorescence polarization; actives 2.8% (n = 360,000); Serine/threonine-protein kinase PLK1 (Homo sapiens), P53350; also: series mostly up to about 57 µM; nearly all actives have a fitted effect of over 65% in size
KCNH2 WT inh: qHTS for Inhibitors of KCHN2 3.1: Wildtype qHTS. Voltage-gated inwardly rectifying potassium channel KCNH2 (Homo sapiens), Q12809. U2OS, BacMam KCNH2, thallium flux FluxOr; active compounds read low. activity change, % at 1.84 µM. actives 0.37% (n = 340,000). AID 720551, 2013;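 active = maximum activity change below -70%; inconclusive = maximum activity change between -70% and -50%; inactive = maximum activity change above -50%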
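U2OS cells transduced with wild-type KCNH2 virus are loaded with FluxOr dye for 45 min, and thallium flux is measured in kinetic reads before and after stimulation buffer. Rate constants are normalized to DMSO controls.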
CBFb RUNX1 block: qHTS Assay for Compounds Blocking the Interaction Between CBF-beta and RUNX1 for the Treatment of Acute Myeloid Leukemia. Runt-related transcription factor 1 (Homo sapiens) + Core-binding factor subunit beta …. AlphaScreen CBFb-His/RUNX1-biotin binding, biochemical. Potency, µM (titrated, usually from 59.8 µM), hits mostly inhibitors. 230,000 tested, under 10 active. AID 1477, 2009
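Inhibition was taken as any reduction in AlphaScreen signal from the CBF-beta–RUNX1 pair (His and biotin tags, 30 nM each), measured after compound (15 min) and bead (90 min) incubations at room temperature.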
VDR inh: Inhibitors of the vitamin D receptor (VDR): qHTS; Vitamin D3 receptor (Homo sapiens), P11473; VDR-SRC2-3 peptide fluorescence polarization, 2 h; actives 0.93% (n = 400,000); Potency, µM, actives largely listed as inhibitors
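Two reagent solutions held at 4 deg C in the dark were dispensed, compounds pinned at 23 nl, and the mixture incubated 2 h at room temperature. Read-out: fluorescence polarization of VDR–SRC2-3 peptide binding.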
MBNL1-CUG inh: qHTS Assay for Inhibitors of MBNL1-poly(CUG) RNA binding | AID 2675, 2010 | TR-FRET MBNL1-His/biotin-(CUG)12 binding, 665/545 ratio | Potency, µM (series often up to 57.5 µM), actives largely listed as inhibitors | Muscleblind-like protein 1 (Homo sapiens), Q9NR56 | actives 0.036% (n = 280,000); active = well fitted inhibition curve with a large enough effect in the signal ratio, with a control signal flat, not every such curve was filed as active; inconclusive = small, poorly fitted or top-dose-only effect, or effect the other way, or a change in a side signal; inactive = no such curve, though single readings can be large or run the other way; the % refers to the signal ratio
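Compounds (final 92 nM to 58 uM) are added to His-tagged MBNL1 and biotin-(CUG)12, then terbium anti-His antibody and streptavidin-XL665 (5 nM final). After 60 min at room temperature, the 665/545 nm ratio is read.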
A number is an active result; - = inactive; ? = inconclusive; . = no result shown; ! = not confirmed by another sample; [ ] = dose if it differs, or a comment. The list is not random: actives were taken first. Their share in the collection is about 3.8%. Unless noted, calls follow the shape of the dose curve; as a rule, active = well fitted curve in the direction sought with a large enough effect; inconclusive = small, poorly fitted or top-dose-only effect, or another doubt; inactive = no such curve, though single readings can be large; an effect the other way counts as inactive or inconclusive.

SMILES	KCNH2 3.1 block	PLK1 PBD block	KCNH2 WT inh	CBFb RUNX1 block	VDR inh	MBNL1-CUG inh
Cc1ccc(N(Cc2cccs2)C(=O)c2ccccc2[N+](=O)[O-])cc1	.	.	.	.	-	.
CC(C(=O)Nc1ccccc1C(=O)N1CCOCC1)N(c1ccc(Cl)cc1)S(C)(=O)=O (stereo unspecified)	-	3µM	-	-	22µM	-
Cc1ccc(C=C2C(=O)c3ccccc3C2=O)s1	-	17µM	-	?	-	?
Cc1cccc(CNS(=O)(=O)c2ccc(-c3ccc(=O)[nH]n3)s2)c1	-	23.8µM	-	.	-	?
CCC(C(=O)Nc1nc(C)cs1)c1ccccc1 (stereo unspecified)	-	26.7µM	-	-	?	-
CCc1ccccc1Nc1cc(C(=O)NCCc2ccccc2)c2ccccc2n1	.	.	.	.	-	.
COc1cc(/C=C/c2nc(C#N)c(N3CCC(C)CC3)o2)cc(OC)c1OC	.	.	.	.	-	.
Cc1cccc(C)c1NC(=O)C1CCCN1S(=O)(=O)c1ccc(-c2ccc(=O)[nH]n2)s1 (stereo unspecified)	-	11.9µM	-	.	?	?
Cc1ccc(C)c(N(C(=O)CCC(=O)Nc2cc(C)on2)C(C(=O)NC2CCCC2)c2ccco2)c1 (stereo unspecified)	-	3.77µM	-	-	-	-
Cc1ccccc1S(=O)(=O)N1[C@@H](c2ccccc2)C(C(=O)O)=CC[C@H]1c1ccc(Cl)cc1	-	?	-	.	?	.
COc1ccc2c(c1)c1c(c(=O)n(-c3cc(Cl)ccc3C)c(=O)n1Cc1ccc(F)cc1)n2C	.	.	.	.	-	.
CN(C)c1nc(N)c2ncc(=S)[nH]c2n1	-	4.7µM	-	-	-	?
CCOC(=S)N/C(=N\S(C)(=O)=O)c1ccccc1	-	17µM	-	-	-	-
CCC1CCCCN1C(=O)c1ccc2c(c1)N(Cc1cccc(Cl)c1)C(=O)c1ccccc1S2(=O)=O (stereo unspecified)	.	.	.	.	-	.
CC(=O)OCC(=O)Nc1ccc(Cl)cc1Cl	-	-	-	-	-	-
CC1CCN(CC(=O)Nc2sc3c(c2C#N)CCC3)CC1	-	-	-	-	-	-
Cc1nc(C(N)=O)c(N)n1CCc1ccccc1	-	-	-	.	45µM	-
CC(C)(C)OC(=O)[C@H](Cc1ccccc1)NC(=O)c1nc[nH]c1C(=O)N1CCN(C(=O)OC(C)(C)C)CC1	-	-	-	.	-	-
COc1ccccc1N1CCN(CCn2c(=O)c3c(c4ccccc4n3C)n(C)c2=O)CC1	.	.	.	-	44.7µM!	.
Cc1ccc(-c2nc3n(n2)C(c2ccccc2Cl)C=C(c2ccc(Cl)cc2)N3)cc1 (stereo unspecified)	.	.	.	.	-	.
CC1(C)CC(=O)C(C(C2=C(O)CC(C)(C)CC2=O)c2cccnc2)C(=O)C1 (stereo unspecified)	-	-	-	-	-	-
CN(C)c1cccc(C(=O)OCCCC(=O)c2ccc(F)cc2)c1	-130	-	-	.	?	.
Cc1[nH][nH]c(=O)c1C(c1ccc([N+](=O)[O-])cc1)c1c(C)[nH][nH]c1=O	-	27µM	-	-	?	.
O=C(NN1CCOCC1)c1ccc(Cl)cc1Cl	-	-	-	.	-	.
O=C(Nc1ccccc1)Nc1cccc2nsnc12	-	-	-	-	-	?
CCCCCCCCCCCCCCCC(=O)OCC(O)C1OC(=O)C(O)=C1O (stereo unspecified)	.	.	.	-	5µM	.
Cc1ccc(N2CCN(CC(O)COc3ccc([N+](=O)[O-])cc3)CC2)cc1 (stereo unspecified)	-89	-	-88	-	-	.
CSc1nnc2c(n1)OC1(Nc3ccccc3-2)C(=O)Nc2ccccc21 (stereo unspecified)	-	26.7µM	.	-	-	?
O=C(CN1C(=O)S/C(=C\c2cccc(Cl)c2)C1=O)NC1C=CS(=O)(=O)C1 (stereo unspecified)	-	-	-	.	-	-

Screens: PubChem, National Center for Advancing Translational Sciences (NCATS)
